Assay results: the supplement of paper PMC11624193, “Coupling cellular drug-target engagement to downstream pharmacology with CeTEAM” (Nature Communications, 2024)
Structures can show the parent of a compound that is named as a salt.

Target: PARP1 L713F-nLuc biosensor (HCT116) (UniProt P09874)
Test: PARP1 L713F-nLuc/akaLuc ratio relative to DMSO control (biosensor stabilization) (fold change); higher = more PARP1 biosensor stabilization (target engagement / stabilizer), active = hit call of the paper
Conditions: stock concentration (mM; final µM = stock mM x 1): 10; 24 h;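 active = log2 fold change beyond 2 SD from the library mean after excluding viability outliers; inactive = within 2 SD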

PARP1 L713F-nLuc biosensor (HCT116), sequence (P09874 whole entry L713F, looked up): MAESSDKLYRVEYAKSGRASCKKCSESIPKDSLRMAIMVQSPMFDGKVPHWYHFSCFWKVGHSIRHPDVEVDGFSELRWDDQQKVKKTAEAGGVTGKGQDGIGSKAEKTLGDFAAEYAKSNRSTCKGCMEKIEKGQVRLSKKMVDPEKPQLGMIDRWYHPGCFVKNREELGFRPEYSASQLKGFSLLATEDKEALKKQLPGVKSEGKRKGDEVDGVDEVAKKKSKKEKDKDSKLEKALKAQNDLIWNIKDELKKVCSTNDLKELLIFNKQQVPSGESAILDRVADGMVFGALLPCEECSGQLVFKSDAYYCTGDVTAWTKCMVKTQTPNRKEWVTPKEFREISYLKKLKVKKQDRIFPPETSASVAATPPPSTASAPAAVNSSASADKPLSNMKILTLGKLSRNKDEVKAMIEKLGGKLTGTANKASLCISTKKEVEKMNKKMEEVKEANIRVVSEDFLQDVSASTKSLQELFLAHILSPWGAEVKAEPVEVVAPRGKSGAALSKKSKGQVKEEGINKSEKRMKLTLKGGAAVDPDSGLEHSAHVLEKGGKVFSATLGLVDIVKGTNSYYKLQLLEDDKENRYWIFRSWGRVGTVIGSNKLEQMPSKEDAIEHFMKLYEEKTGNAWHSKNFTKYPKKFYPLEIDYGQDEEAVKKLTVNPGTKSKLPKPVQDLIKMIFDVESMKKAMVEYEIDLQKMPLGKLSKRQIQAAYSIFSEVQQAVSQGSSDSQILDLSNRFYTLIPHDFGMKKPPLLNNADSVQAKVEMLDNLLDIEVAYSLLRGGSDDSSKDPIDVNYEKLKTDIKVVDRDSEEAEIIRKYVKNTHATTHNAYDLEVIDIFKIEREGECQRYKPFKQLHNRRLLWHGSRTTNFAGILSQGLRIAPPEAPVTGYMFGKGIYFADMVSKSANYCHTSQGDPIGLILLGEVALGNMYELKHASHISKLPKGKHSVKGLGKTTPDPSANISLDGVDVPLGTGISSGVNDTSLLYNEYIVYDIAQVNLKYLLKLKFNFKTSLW

Row | Structure (SMILES) | PARP1 L713F-nLuc/akaLuc ratio
1 | CC[C@H](C)[C@H](NC(=O)[C@H](CCCCN)NC(=O)[C@H](CC(C)C)NC(=O)[C@@H]1CCCN1C(=O)[C@H](CCC(=O)O)NC(=O)[C@H](Cc1ccc(O)cc1)NC(=O)[C@@H](NC(=O)[C@H](CO)NC(=O)CNC(=O)[C@H](CO)NC(=O)[C@H](CCCN=C(N)N)NC(=O)[C@H](CCCCN)NC(=O)[C@@H](NC(=O)[C@@H](N)CCCN=C(N)N)[C@@H](C)O)C(C)C)C(=O)O [Malantide] | 1.76 (inactive)
2 | CN1CCCN(C(=O)c2cccc(-c3ccc(/C=C4/C(=O)Nc5ccc(Cl)cc54)o3)c2)CC1 | 0.758 (inactive)
3 | CC(C)N(C(=O)c1cc(F)ccc1Oc1cncnc1N1CC2(CCN(CC3CCC(NS(C)(=O)=O)CC3)CC2)C1)C(C)C (stereo not drawn) | 0.677 (inactive)
4 | C[C@@H]1CCN(C(=O)CC#N)C[C@@H]1N(C)c1ncnc2[nH]ccc12 [Tofacitinib] | 0.723 (inactive)
5 | NC(=O)[C@H]1CCCc2c1[nH]c1ccc(Cl)cc21 [(S)-Selisistat] | 0.706 (inactive)
6 | O=C1c2cccc(O)c2C(=O)c2c(O)cccc21 [Danthron] | 1.32 (inactive)
7 | COc1nn(C)cc1Nc1nccc(-c2c[nH]c3c(NC(=O)[C@@H](C)N4CCN(C)CC4)cccc23)n1 [Golidocitinib] | 0.637 (inactive)
8 | CO[C@@H](C(=O)N1Cc2[nH]nc(NC(=O)c3ccc(N4CCN(C)CC4)cc3)c2C1)c1ccccc1 | 0.781 (inactive)
9 | Cc1nn(C)cc1-c1nc2c(N3CCN(Cc4ccc(Cl)cc4)CC3)c(Cl)cnc2[nH]1 | 0.979 (inactive)
10 | CN1C[C@@H](Nc2cnn(C)c(=O)c2Br)C[C@@H](c2ccccc2)C1 | 0.711 (inactive)
11 | S=C(NCc1ccc2c(c1)OCO2)N1CCN(c2ncnc3c2oc2ccccc23)CC1 [Amuvatinib (MP-470)] | 0.659 (inactive)
12 | CC(=O)N1CCN([C@H]2CCC[C@@H](NC(=O)c3cc4c(F)ccc(C)c4[nH]3)C2)CC1 | 1.5 (inactive)
13 | Cc1nc(N)nc(N)c1-c1ccc(Cl)c(Cl)c1 [Metoprine] | 0.685 (inactive)
14 | O=C(NC[C@H](O)CN1CCc2ccccc2C1)c1ccnc(NC2CCC2)c1 | 0.738 (inactive)
15 | O=C(O)c1ccc2c(c1)nc(Nc1cccc(Cl)c1)c1ccncc12 [Silmitasertib (CX-4945)] | 0.822 (inactive)
16 | Cc1ccc(OCCSc2ncccn2)c(Br)c1 [ZLN024 (hydrochloride)] | 0.863 (inactive)
17 | C[C@@H]1CN(CC(=O)Nc2ccc3c(c2)Cc2cccc(-c4cc(=O)cc(N5CCOCC5)o4)c2S3)C[C@H](C)O1 | 0.788 (inactive)
18 | Nc1ncnc2c1ncn2[C@@H]1O[C@H](C(=O)N2CCN(CC(=O)Nc3cccc4c3CNC4=O)CC2)[C@@H](O)[C@H]1O [EB-47 (dihydrochloride)] | 0.793 (inactive)
19 | O=c1c2c([nH]n1-c1nc3ccccc3s1)CCCC2 | 0.788 (inactive)

Row | Structure (SMILES) | PARP1 L713F-nLuc/akaLuc ratio
20 | COc1c(CN)cc(CN)cc1OCCCN1Cc2ccccc2C1 [MS31 (trihydrochloride)] | 0.851 (inactive)
21 | COC(=O)c1cc(CN2CCN(C(=N)N)CC2)cc(C(=O)N2CCN(C(=O)c3ccc(C(=N)N)cc3)CC2)c1 [CBB1007 (trihydrochloride)] | 0.723 (inactive)
22 | O=c1c(O)c(-c2ccc(O)c(O)c2)oc2cc(O)ccc12 [Fisetin] | 0.701 (inactive)
23 | O=C(NOC[C@H](O)CO)c1ccc(F)c(F)c1Nc1ccc(I)cc1F | 0.6 (inactive)
24 | O=c1cc(O)cc(/C=C/c2ccc(O)c(O)c2)o1 [Hispidin] | 1.19 (inactive)
25 | CNC(=O)c1ccc(N2C(=S)N(c3ccc(C#N)c(C(F)(F)F)c3)C(=O)C2(C)C)cc1F [Enzalutamide (MDV3100)] | 0.993 (inactive)
26 | Cc1nc(F)ccc1-c1cc(Cn2ccn(C)c2=N)cc(C(=O)NCc2ccc(Cl)c(Cl)c2)c1 | 0.928 (inactive)
27 | CC(C)(CCCCCC(O)CCCCCC(C)(C)C(=O)O)C(=O)O [Bempedoic acid] | 1.02 (inactive)
28 | NC(=O)c1nc(-c2c(F)cccc2Cl)oc1Nc1ccc(C(=O)N2CCOCC2)cc1 | 0.914 (inactive)
29 | COc1cc2c(cc1OCCCN1CCCC1)N=C(N)C21CCC1 | 0.685 (inactive)
30 | Cc1nc(C(=O)NCC(=O)O)c(O)c2ccc(Oc3ccccc3)cc12 [Roxadustat (FG-4592)] | 1.63 (inactive)
31 | COc1cc(CCc2cc(NC(=O)c3ccc(N4CC(C)NC(C)C4)cc3)n[nH]2)cc(OC)c1 (stereo not drawn) | 0.745 (inactive)
32 | Nc1nc(=O)n(-c2cccc(-c3ccccc3)c2)cc1Cl [Bobcat339 (hydrochloride)] | 0.757 (inactive)
33 | CC(C)(O)CNc1nc(Nc2ccnc(C(F)(F)F)c2)nc(-c2cccc(C(F)(F)F)n2)n1 [Enasidenib (AG-221)] | 1.96 (inactive)
34 | Cc1nc(NC(=O)N2CCC[C@H]2C(N)=O)sc1-c1ccnc(C(C)(C)C(F)(F)F)c1 [Alpelisib (BYL719)] | 0.761 (inactive)
35 | CCOC(=O)c1cnc(NC2(c3ccccc3)CC2)nc1 | 0.982 (inactive)
36 | CO[C@H]1C[C@@H]2CC[C@@H](C)[C@@](O)(O2)C(=O)C(=O)N2CCCC[C@H]2C(=O)O[C@H]([C@H](C)C[C@@H]2CC[C@@H](OP(C)(C)=O)[C@H](OC)C2)CC(=O)[C@H](C)/C=C(\C)[C@@H](O)[C@@H](OC)C(=O)[C@H](C)C[C@H](C)/C=C/C=C/C=C/1C [Ridaforolimus (Deforolimus, MK-8669)] | 1.7 (inactive)
37 | Cn1cc(-c2cn3nccc3c(-c3cnn([C@]4(CC#N)C[C@@H](C#N)C4)c3)n2)cn1 [Ropsacitinib] | 1.02 (inactive)
38 | O[C@@H]1CO[C@H]2[C@@H]1OC[C@H]2Oc1nc2nc(-c3ccc(-c4ccccc4)cc3)c(Cl)cc2[nH]1 | 0.439 (inactive)
